Data from PubChem BioAssay (NCATS).
Records with an inconclusive call do not appear. The source made the active and inactive calls. Unless noted, calls follow the shape of the dose curve; as a rule, active = well fitted curve in either direction with a large enough effect (not every such curve was filed as active); inconclusive = small, poorly fitted or top-dose-only effect, or another doubt; inactive = flat fitted curve, though single readings scatter.

Key:
[1] = biological target: Lysosomal acid glucosylceramidase (Homo sapiens) (UniProt P04062); assay: Glucocerebrosidase-p2 (AID 348; in the data active = potency below about 10 µM; also: potency is read from the fitted curve at half-maximal effect); details: purified GBA, blue fluorogenic substrate, 40 min
Outline: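 Normal human glucocerebrosidase (0.2 nM) with blue fluorogenic substrate (80 uM final) in citrate/phosphate pH 5.9 with 10mM sodium taurocholate, 0.01% tween-20; 40 min RT, NaOH/glycine stop; fluorescence Ex 365/Em 440; AC50 from a titration from 0.6 nM upwards.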

[2] = AP1 Signaling Pathway (AID 357); details: ME-180 AP-1-bla reporter, EGF-induced, beta-lactamase ratio, 5 h; at 7.69 µM (top of the series) unless noted;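 also: ME-180 reporter cells stimulated with EGF at its EC50 level; % is scaled to controls: 0 for no effect and ±100 for the full control effect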
Outline: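 Beta-lactamase reporter under AP-1 response element, ME-180 background. Stimulus: EC50 EGF. Compound exposure 5 h, 37 °C. Detection: CCF4, 2.5 h RT, 460/530 nm. Values: AC50 from titration.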

[3] = NFAT Signaling Pathway (AID 444); details: Jurkat NFAT-bla M1, carbachol, beta-lactamase ratio, 5 h; at 7.69 µM (top of the series) unless noted;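 also: carbachol stimulus at about its EC50 of 1 µM final; % is scaled to controls: 0 for no effect and ±100 for the full control effect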
Outline: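 Jurkat cells carrying an NFAT-driven β-lactamase reporter and co-transfected muscarinic M1 receptor were treated with compound plus carbachol (1 uM final, an EC50 level) for 5 h at 37 °C. CCF4 loading followed for 1 h at RT; 460/530 nm ratio gave %activity.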

[4] = Stat Signaling Pathway (AID 446); details: ME-180 (cervical carcinoma) SIE beta-lactamase reporter, IL-6 stimulated, 5 h; at 7.69 µM (top of the series) unless noted;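 also: ME-180 cervical cancer cells given 40 pM IL-6 alongside compound; SIE-controlled beta-lactamase reporter measured as 460/530 nm FRET emission ratio; % is scaled to controls: 0 for no effect and ±100 for the full control effect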
Outline: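 Compound effects on IL-6-induced STAT reporter activity were measured in ME-180 cells. After overnight culture, cells were co-treated with 40 pM IL-6 for 5 hrs before beta-lactamase substrate loading at room temperature.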

[5] = biological target: Glucocorticoid receptor (Homo sapiens) (UniProt P04150); assay: GR-GFP Redistribution (AID 450;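 active = compounds whose dose series gives a full or clear partial fitted curve of increased nuclear translocation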; also: potency is read from the fitted curve at half-maximal effect); details: U2OS GR-GFP nuclear translocation, laser cytometry, 2 h
[6] = biological target: Glucocorticoid receptor (Homo sapiens) (UniProt P04150); assay: GR-EFC Redistribution (AID 451; calls by dose curve; also: potency is read from the fitted curve at half-maximal effect); details: CHO-K1 GR-EFC translocation, beta-gal luminescence, 2 h
Outline: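 CHO-K1 cells stably expressing nuclear-localized β-gal enzyme acceptor and GR fused C-terminally to the enzyme donor fragment; ligand-driven nuclear translocation restores β-gal by complementation. Compounds titrated up to 46 uM final, 2 h at 37 °C; luminescence read.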

[7] = biological target: Mitogen-activated protein kinase 10 (Mus musculus) (UniProt Q61831); assay: JNK3 AlphaScreen Assay (AID 530); details: JNK3 lysate, c-Jun phosphorylation; series mostly up to 11.4 µM;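 also: kinase came from lysate of stimulated human HepG2 cells; signal reports phosphorylation of biotinylated GST-cJun 1-79 at Ser73 with 10 µM ATP; % is scaled to controls: 0 for no effect and ±100 for the full control effect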
Outline: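 Phosphorylation of biotinylated GST-cJun(1-79) at Ser73 is measured by AlphaScreen proximity luminescence. Enzyme is JNK3 in HepG2 lysates activated with interleukin-1beta and tumor necrosis factor alpha; ATP is 10 uM final.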

[8] = biological target: 3',5'-cyclic-AMP phosphodiesterase 4B (Homo sapiens) (UniProt Q07343); assay: qHTS Assay for Inhibitors of PDE-IV (AID 607; active = well fitted activation curve with a large enough effect in the main read-out, with a control signal flat, not every such curve was filed as active; also: % of control where 0% means no effect); details: HEK293 ACTOne CNG channel cells, membrane potential fluorescence; series mostly up to 22.9 µM
Outline: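 ACTOne HEK293 cells carry a modified cAMP-gated CNG channel and express endogenous PDE4; plated 1000 cells/well, compounds up to 22.9 uM final. Membrane-potential dye fluorescence (ex 535/em 590) was read; parental cells received 10 uM forskolin + 100 uM RO 20-1724.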

Chain of 3',5'-cyclic-AMP phosphodiesterase 4B (Homo sapiens) (Q07343 whole entry, looked up): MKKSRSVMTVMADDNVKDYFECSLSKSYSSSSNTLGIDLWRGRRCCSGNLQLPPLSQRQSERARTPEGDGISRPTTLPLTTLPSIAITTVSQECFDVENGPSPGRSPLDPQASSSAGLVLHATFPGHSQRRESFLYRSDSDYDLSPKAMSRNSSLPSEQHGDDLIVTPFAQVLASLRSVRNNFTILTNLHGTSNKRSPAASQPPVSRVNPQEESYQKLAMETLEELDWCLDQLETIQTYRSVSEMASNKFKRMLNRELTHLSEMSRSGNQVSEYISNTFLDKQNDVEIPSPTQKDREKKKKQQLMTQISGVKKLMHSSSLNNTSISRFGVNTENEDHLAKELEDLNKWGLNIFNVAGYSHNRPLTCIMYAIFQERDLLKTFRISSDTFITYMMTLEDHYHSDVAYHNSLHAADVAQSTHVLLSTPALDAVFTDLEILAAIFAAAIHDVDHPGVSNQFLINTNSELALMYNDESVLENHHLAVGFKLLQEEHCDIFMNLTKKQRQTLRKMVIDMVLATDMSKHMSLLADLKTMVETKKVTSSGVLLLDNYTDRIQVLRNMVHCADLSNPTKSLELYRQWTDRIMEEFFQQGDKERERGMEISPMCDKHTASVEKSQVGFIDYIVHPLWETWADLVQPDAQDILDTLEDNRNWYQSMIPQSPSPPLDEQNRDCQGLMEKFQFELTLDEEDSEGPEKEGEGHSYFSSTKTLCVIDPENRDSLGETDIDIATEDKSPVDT
Chain of Glucocorticoid receptor (Homo sapiens) (P04150 whole entry, looked up, the tested form may be a part): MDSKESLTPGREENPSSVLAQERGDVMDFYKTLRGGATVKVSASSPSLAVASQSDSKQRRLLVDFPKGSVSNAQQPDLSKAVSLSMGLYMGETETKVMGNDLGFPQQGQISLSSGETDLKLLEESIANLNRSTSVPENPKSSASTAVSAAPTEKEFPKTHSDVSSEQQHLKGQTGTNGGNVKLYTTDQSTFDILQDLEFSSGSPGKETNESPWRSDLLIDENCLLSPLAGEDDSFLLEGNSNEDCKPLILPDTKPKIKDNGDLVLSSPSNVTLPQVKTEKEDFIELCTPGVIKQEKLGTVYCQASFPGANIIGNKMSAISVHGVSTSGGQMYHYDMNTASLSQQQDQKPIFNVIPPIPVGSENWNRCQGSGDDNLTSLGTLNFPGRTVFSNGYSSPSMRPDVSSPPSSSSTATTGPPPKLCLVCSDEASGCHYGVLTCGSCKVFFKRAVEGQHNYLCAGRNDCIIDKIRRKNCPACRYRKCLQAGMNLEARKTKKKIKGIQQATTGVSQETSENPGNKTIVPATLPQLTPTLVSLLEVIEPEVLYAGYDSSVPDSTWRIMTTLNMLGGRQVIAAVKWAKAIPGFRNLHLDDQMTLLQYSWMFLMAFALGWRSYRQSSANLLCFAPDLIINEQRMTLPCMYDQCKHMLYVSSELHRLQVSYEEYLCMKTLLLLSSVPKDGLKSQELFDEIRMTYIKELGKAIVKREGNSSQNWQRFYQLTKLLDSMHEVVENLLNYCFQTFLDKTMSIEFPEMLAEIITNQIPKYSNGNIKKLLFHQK
Chain of Lysosomal acid glucosylceramidase (Homo sapiens) (P04062 whole entry, looked up): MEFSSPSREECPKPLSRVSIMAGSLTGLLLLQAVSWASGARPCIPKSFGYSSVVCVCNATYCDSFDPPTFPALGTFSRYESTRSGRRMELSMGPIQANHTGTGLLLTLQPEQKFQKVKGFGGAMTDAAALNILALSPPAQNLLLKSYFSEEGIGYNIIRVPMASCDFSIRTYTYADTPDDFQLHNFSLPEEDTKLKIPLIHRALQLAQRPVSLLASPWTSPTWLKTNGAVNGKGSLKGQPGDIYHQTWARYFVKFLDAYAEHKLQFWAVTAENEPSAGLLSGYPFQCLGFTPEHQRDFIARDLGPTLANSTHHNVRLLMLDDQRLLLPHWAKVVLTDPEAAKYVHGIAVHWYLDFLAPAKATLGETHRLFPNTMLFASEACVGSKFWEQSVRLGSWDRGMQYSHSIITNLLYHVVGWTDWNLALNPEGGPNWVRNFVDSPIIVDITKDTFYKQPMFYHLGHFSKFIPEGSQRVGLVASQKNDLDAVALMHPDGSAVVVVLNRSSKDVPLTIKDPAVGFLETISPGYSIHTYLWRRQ

O=C(c1nc2ccc([N+](=O)[O-])cc2[nH]c1=O)[C@@H](O)c1ccc2c(c1)OCO2
inactive: Potency [1] > 11.4 µM | activity change, negative = inhibition [2] -1.57% | activity change, negative = inhibition [3] 2.9% | activity, negative = inhibition [4] 12.9% | Potency [5] > 46 µM | Potency [6] > 9.22 µM | Potency [7] | Potency [8]

COC(=O)c1cc(-c2ccc3ccccc3c2)[nH]c(=O)c1C#N
inactive: Potency [1] > 11.4 µM | activity change, negative = inhibition [2] -3.94% | activity change, negative = inhibition [3] 1.77% | activity, negative = inhibition [4] -1.42% | Potency [5] > 46 µM | Potency [6] > 9.22 µM | Potency [7] | Potency [8]

NC1=N[C@H](c2ccc(Cl)cc2)N(c2ccc(S(N)(=O)=O)cc2)C(N)=N1
inactive: Potency [1] > 11.4 µM | activity change, negative = inhibition [2] -2.15% | activity change, negative = inhibition [3] -10.1% | activity, negative = inhibition [4] -0.371% | Potency [5] > 46 µM | Potency [6] > 9.22 µM | Potency [7] | Potency [8]

CC(=O)Nc1ccc(-c2cc(C(=O)O)c3cc4ccccc4cc3n2)cc1
inactive: Potency [1] > 11.4 µM | activity change, negative = inhibition [2] 7.67% | activity change, negative = inhibition [3] 5.02% | activity, negative = inhibition [4] -2.25% | Potency [5] > 46 µM | Potency [6] > 9.22 µM | Potency [7] | Potency [8]

Cc1nc([N+](=O)[O-])cn1-c1nc2ccccn2c1[N+](=O)[O-]
inactive: Potency [1] > 11.4 µM | activity change, negative = inhibition [2] 2.55% | activity change, negative = inhibition [3] -3.74% | activity, negative = inhibition [4] 4.02% | Potency [5] > 46 µM | Potency [6] > 9.22 µM | Potency [7] | Potency [8]

N#C[C@H](C(=O)O)C(c1c(Cl)cccc1Cl)[C@H](C#N)C(=O)O
inactive: Potency [1] > 11.4 µM | activity change, negative = inhibition [2] 1.46% | activity change, negative = inhibition [3] 5.02% | activity, negative = inhibition [4] 5.11% | Potency [5] > 46 µM | Potency [6] > 9.22 µM | Potency [7] | Potency [8]

CC1=NNC(=S)NCCCN2CCN(CCCNC(=S)NN=C(C)C=NNC(=S)NCCCN3CCN(CCCNC(=S)NN=C1)CC3)CC2
inactive: Potency [1] > 11.4 µM | activity change, negative = inhibition [2] 4.7% | activity change, negative = inhibition [3] 5.96% | activity, negative = inhibition [4] -0.247% | Potency [5] > 46 µM | Potency [6] > 9.22 µM | Potency [7] | Potency [8]

CNS(=O)(=O)c1ccccc1C(=N)c1ccccc1
inactive: Potency [1] > 11.4 µM | activity change, negative = inhibition [2] -4.6% | activity change, negative = inhibition [3] 1.97% | activity, negative = inhibition [4] 0.878% | Potency [5] > 46 µM | Potency [6] > 9.22 µM | Potency [7] | Potency [8]

COC(=O)[C@@H]1C(O)[C@@H](C(=O)OC)[C@H](C)N(C)[C@@H]1C (stereo partly specified)
inactive: Potency [1] > 11.4 µM | activity change, negative = inhibition [2] 3.71% | activity change, negative = inhibition [3] 14.1% | activity, negative = inhibition [4] -1.12% | Potency [5] > 46 µM | Potency [6] > 9.22 µM | Potency [7] | Potency [8]

N#CC(=NCCO)C1=C(O)c2ccccc2C1=O
inactive: Potency [1] > 11.4 µM | activity change, negative = inhibition [2] -1.5% | activity change, negative = inhibition [3] 17.6% | activity, negative = inhibition [4] 10.7% | Potency [5] > 46 µM | Potency [6] > 9.22 µM | Potency [7] | Potency [8]

Cc1ccc(CCCC(=O)O)cc1C
inactive: Potency [1] > 11.4 µM | activity change, negative = inhibition [2] 2.32% | activity change, negative = inhibition [3] 9.24% | activity, negative = inhibition [4] 3.42% | Potency [5] > 46 µM | Potency [6] > 9.22 µM | Potency [7] | Potency [8]

CN(C)C[C@@H](O)c1ccc(Cl)c2ccccc12
inactive: Potency [1] > 11.4 µM | activity change, negative = inhibition [2] 13.3% | activity change, negative = inhibition [3] -4.99% | activity, negative = inhibition [4] 18.4% | Potency [5] > 46 µM | Potency [6] > 9.22 µM | Potency [7] | Potency [8]

O=C(O)c1nnsc1-c1ccc(-c2snnc2C(=O)O)cc1
inactive: Potency [1] > 11.4 µM | activity change, negative = inhibition [2] -0.0507% | activity change, negative = inhibition [3] 18.7% | activity, negative = inhibition [4] -0.666% | Potency [5] > 46 µM | Potency [6] > 9.22 µM | Potency [7] | Potency [8]

O=C(O)C(=Cc1ccnc2ccccc12)C(=O)O
inactive: Potency [1] > 11.4 µM | activity change, negative = inhibition [2] -3.98% | activity change, negative = inhibition [3] 24.2% | activity, negative = inhibition [4] 9.09% | Potency [5] > 46 µM | Potency [6] > 9.22 µM | Potency [7] | Potency [8]

CN(C)c1ccc2nc3c(C(=O)O)cc(=O)c(O)c-3oc2c1
inactive: Potency [1] > 11.4 µM | activity change, negative = inhibition [2] -7.19% | activity change, negative = inhibition [3] 4.18% | activity, negative = inhibition [4] -14.8% | Potency [5] > 46 µM | Potency [6] > 9.22 µM | Potency [7] | Potency [8]

O=c1oc2ccccc2c(O)c1/C=N/c1nc(-c2ccc(O)c(O)c2)cs1
inactive: Potency [1] > 11.4 µM | activity change, negative = inhibition [2] -3.14% | activity change, negative = inhibition [3] 27.7% | activity, negative = inhibition [4] -11.7% | Potency [5] > 46 µM | Potency [6] > 9.22 µM | Potency [7] | Potency [8]

NC(=O)NOC[C@@H]1NC(=O)NC1=O
inactive: Potency [1] > 11.4 µM | activity change, negative = inhibition [2] 0.037% | activity change, negative = inhibition [3] 8.44% | activity, negative = inhibition [4] 9.07% | Potency [5] > 46 µM | Potency [6] > 9.22 µM | Potency [7] | Potency [8]
